Measured values from PubChem BioAssay.
Calls of active or inactive are those of the source.

Experiments:
[1] = system: Plasmodium falciparum Sir2 (PF13_0152, Sir2A); assay: Plasmodium falciparum Sir2A binding compounds – biochemical, small-molecule microarray, 635 nm fluorescence, primary screen (AID 1098); conditions: fluorescence 635 nm, higher = more signal;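 also: score merges spot fluorescence intensity with its signal-to-noise ratio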
[2] = probe aDKK1 binding to arrayed compounds – biochemical, biotinylated probe, 635/667 nm fluorescence, primary screen (AID 1099); conditions: small-molecule microarray, higher = more signal;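 also: score merges 667nm spot fluorescence with signal to noise across triplicate slides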
[3] = probe aCHRDL2 binding to arrayed compounds – biochemical, biotinylated probe, 635/667 nm fluorescence, primary screen (AID 1100); conditions: small-molecule microarray, higher = more signal
[4] = change in splice reporter luminescence, either direction, cell-based, HEK293, spliceosome inhibition project, primary screen (AID 1101); conditions: HEK293 splicing luciferase reporter, 24 h, higher = more signal, called active from +8 up or from −8 down;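 also: HEK293 cells carrying a splicing-competent luciferase reporter gene; test concentration not given here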
[5] = target: Fibroblast growth factor 10 (Homo sapiens) (UniProt O15520); assay: compounds binding fibroblast growth factor 10 – biochemical, small-molecule microarray, 635 nm fluorescence, primary screen (AID 1102); conditions: FGF10 binding, fluorescence 635 nm, higher = more signal
[6] = system: glycogen synthase kinase-3 (GSK3A per assay name; protocol says GSK3B); assay: compounds binding glycogen synthase kinase-3 – biochemical, small-molecule microarray, 635 nm fluorescence, GSK3A, primary screen (AID 1103); conditions: fluorescence 635 nm, higher = more signal; also: the record names both GSK3A and GSK3B
[7] = target: Epidermal growth factor receptor (Homo sapiens) (UniProt P00533); assay: compounds binding epidermal growth factor receptor – biochemical, small-molecule microarray, 635 nm fluorescence, primary screen (AID 1104); conditions: EGFR binding, higher = more signal;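 also: score merges 667 nm emission intensity with spot signal to noise over triplicate slides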
[8] = target: Follistatin-related protein 3 (Homo sapiens) (UniProt O95633); assay: compounds binding follistatin-related protein 3 – biochemical, small-molecule microarray, 635 nm fluorescence, primary screen (AID 1105); conditions: FSTL3 binding, higher = more signal;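 also: score merges emission near 667 nm and signal to noise per printed spot across three slides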
[9] = target: Dickkopf-related protein 1 (Homo sapiens) (UniProt O94907); assay: small molecules binding DKK1 protein – biochemical, small-molecule microarray, 635 nm fluorescence scan, primary screen (AID 1106); conditions: higher = more signal;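 also: score merges emission near 667 nm with signal to noise over three replicate slides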
[10] = system: Inhibin beta A chain (activin A); assay: small molecules binding activin A – biochemical, small-molecule microarray, 635 nm fluorescence scan, primary screen (AID 1107); conditions: INHBA, higher = more signal;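 also: mouse activin A protein probed at 4.33 µg/mL on printed slides; score merges bound-protein fluorescence near 667 nm with spot signal-to-noise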
[11] = system: Human papillomavirus type 1a protein E7 (residues 44-93); assay: small molecules binding HPV E7 44-93 – biochemical, small-molecule microarray, residues 44-93, 635 nm fluorescence, primary screen (AID 1108); conditions: fluorescence 635 nm, higher = more signal;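 also: E7 fragment applied at 1 µg/mL in TBST for 1 h at 4 C; score combines spot fluorescence with its signal to noise ratio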
[12] = hepatitis C replication reporter changes, two-sided – Huh7 cells, luciferase reporter, HCV replication inhibitor project, primary screen (AID 1109); conditions: Huh7 HCV replicon luciferase reporter, 48 h; higher = more signal;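 also: huh7 hepatoma cells harbouring a luciferase neomycin HCV replicon reporter; luciferase luminescence as measure of HCV replicon replication; test concentration not given here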
[13] = target: Left-right determination factor 2 (Homo sapiens) (UniProt O00292); assay: small molecules binding LEFTY2 protein – biochemical, small-molecule microarray, 635 nm fluorescence scan, primary screen (AID 1110); conditions: higher = more signal
[14] = target: Calmodulin-1 (Homo sapiens) (UniProt P0DP23); assay: small molecules binding calmodulin-1 with EGTA – biochemical, small-molecule microarray, Cy5-labelled CALM1, profiling panel (AID 1111); conditions: Cy5-CALM1 binding fluorescence, higher = more signal;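 also: labelled calmodulin applied in Tris saline Tween buffer holding calcium plus EGTA and DTT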
[15] = target: Calmodulin-1 (Homo sapiens) (UniProt P0DP23); assay: small molecules binding Ca-loaded calmodulin-1 – biochemical, small-molecule microarray, Cy5-labelled CALM1, plus calcium, artefact control for SMM control-protein annotation, profiling panel (AID 1112); conditions: Cy5-CALM1 binding fluorescence, higher = more signal;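 also: score merges spot fluorescence with signal to noise from triplicate slides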
[16] = probe aWnt5a binding to arrayed compounds – biochemical, biotinylated probe, 635/667 nm fluorescence, primary screen (AID 1113); conditions: small-molecule microarray, higher = more signal;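 also: score merges 667 nm fluorescence intensity with signal-to-noise per printed feature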
[17] = probe aShh binding to arrayed compounds – biochemical, biotinylated probe, 635/667 nm fluorescence, primary screen (AID 1114); conditions: small-molecule microarray, higher = more signal;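 also: probe is biotin-labelled aShh protein from a stem cell growth factor screen; measures binding of labelled protein to compounds printed on the slide; score merges feature fluorescence at 667 nm with signal-to-noise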
[18] = probe aNog binding to arrayed compounds – biochemical, biotinylated probe, 635/667 nm fluorescence, primary screen (AID 1115); conditions: small-molecule microarray, higher = more signal;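 also: probe is biotinylated aNog protein used at 0.15 µg/mL for 1 h at 4 C; z-score combines 667 nm fluorescence of each spot with its signal to noise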
[19] = target: Torsin-1A-interacting protein 1 (Homo sapiens) (UniProt Q5JTV8); assay: compound microarray binding of lysate hLAP1 – cell lysate, small-molecule microarray, COS7 lysate, 635/667 nm fluorescence, primary screen (AID 1116); conditions: 635 nm fluorescence, higher = more signal
[20] = target: Alpha-bungarotoxin (Bungarus multicinctus) (UniProt P60615); assay: compounds binding labelled alpha-BTX control protein – biochemical, small-molecule microarray, Alexa647 label, 635/667 nm fluorescence, artefact control for SMM control protein annotation, profiling panel (AID 1117); conditions: alpha-BTX-A647 binding fluorescence, higher = more signal
Sequence of Alpha-bungarotoxin (Bungarus multicinctus) (P60615 whole entry, looked up): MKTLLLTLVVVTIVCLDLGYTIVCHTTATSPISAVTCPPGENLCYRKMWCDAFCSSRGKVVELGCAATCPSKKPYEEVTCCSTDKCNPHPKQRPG

Sequence of Follistatin-related protein 3 (Homo sapiens) (O95633 whole entry, looked up): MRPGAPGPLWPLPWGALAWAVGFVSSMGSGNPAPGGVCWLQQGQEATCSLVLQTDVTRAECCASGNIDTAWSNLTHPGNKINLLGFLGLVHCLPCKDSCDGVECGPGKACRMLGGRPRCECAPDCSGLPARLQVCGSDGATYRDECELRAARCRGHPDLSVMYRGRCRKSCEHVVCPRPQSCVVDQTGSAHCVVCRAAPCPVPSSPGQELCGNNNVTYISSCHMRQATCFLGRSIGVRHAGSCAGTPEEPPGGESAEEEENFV
Sequence of Fibroblast growth factor 10 (Homo sapiens) (O15520 whole entry, looked up): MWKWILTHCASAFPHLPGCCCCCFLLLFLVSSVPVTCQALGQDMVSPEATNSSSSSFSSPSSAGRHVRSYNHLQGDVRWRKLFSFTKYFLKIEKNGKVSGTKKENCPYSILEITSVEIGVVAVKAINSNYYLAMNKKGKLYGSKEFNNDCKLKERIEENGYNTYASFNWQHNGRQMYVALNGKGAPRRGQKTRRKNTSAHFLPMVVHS
Sequence of Epidermal growth factor receptor (Homo sapiens) (P00533 whole entry, looked up): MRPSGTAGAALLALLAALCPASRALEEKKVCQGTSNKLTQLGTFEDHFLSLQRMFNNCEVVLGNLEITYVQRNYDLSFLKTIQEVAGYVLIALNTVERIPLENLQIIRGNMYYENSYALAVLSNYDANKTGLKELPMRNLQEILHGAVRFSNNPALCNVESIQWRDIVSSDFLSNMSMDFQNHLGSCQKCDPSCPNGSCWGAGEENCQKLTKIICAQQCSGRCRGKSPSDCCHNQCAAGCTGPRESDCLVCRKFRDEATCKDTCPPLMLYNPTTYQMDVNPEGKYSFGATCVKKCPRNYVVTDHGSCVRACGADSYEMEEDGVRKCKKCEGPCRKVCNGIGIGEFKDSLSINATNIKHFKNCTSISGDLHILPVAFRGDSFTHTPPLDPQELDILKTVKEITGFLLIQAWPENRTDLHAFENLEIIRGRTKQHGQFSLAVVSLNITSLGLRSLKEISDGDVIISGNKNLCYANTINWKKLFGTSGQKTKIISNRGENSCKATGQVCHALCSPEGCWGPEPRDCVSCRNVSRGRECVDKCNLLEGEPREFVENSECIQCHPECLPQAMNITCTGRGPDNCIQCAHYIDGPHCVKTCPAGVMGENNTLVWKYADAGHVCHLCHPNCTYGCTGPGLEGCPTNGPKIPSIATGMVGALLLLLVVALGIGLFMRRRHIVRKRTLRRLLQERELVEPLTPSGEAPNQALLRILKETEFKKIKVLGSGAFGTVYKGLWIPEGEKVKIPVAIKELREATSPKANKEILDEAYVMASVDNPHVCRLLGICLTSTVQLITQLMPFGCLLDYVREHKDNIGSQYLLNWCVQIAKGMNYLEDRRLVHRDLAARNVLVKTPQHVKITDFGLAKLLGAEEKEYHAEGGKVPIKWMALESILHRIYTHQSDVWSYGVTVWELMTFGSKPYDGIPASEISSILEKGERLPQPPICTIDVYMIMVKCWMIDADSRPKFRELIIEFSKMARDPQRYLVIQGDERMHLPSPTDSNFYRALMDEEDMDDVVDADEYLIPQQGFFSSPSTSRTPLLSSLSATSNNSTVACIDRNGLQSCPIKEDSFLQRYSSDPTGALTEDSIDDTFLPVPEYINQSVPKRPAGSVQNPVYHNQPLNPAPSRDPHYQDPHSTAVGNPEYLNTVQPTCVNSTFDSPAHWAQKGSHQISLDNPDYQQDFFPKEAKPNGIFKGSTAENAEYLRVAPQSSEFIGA
Sequence of Left-right determination factor 2 (Homo sapiens) (O00292 whole entry, looked up): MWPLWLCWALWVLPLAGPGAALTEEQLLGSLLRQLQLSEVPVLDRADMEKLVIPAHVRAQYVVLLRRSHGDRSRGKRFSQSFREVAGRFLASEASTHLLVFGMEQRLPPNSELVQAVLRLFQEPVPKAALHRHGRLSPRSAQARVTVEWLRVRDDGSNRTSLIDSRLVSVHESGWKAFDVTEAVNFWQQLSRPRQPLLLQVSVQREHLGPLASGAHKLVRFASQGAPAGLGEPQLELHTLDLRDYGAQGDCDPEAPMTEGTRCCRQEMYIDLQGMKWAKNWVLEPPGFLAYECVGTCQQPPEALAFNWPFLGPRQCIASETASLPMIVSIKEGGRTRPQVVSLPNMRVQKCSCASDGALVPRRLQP
Sequence of Torsin-1A-interacting protein 1 (Homo sapiens) (Q5JTV8 whole entry, looked up): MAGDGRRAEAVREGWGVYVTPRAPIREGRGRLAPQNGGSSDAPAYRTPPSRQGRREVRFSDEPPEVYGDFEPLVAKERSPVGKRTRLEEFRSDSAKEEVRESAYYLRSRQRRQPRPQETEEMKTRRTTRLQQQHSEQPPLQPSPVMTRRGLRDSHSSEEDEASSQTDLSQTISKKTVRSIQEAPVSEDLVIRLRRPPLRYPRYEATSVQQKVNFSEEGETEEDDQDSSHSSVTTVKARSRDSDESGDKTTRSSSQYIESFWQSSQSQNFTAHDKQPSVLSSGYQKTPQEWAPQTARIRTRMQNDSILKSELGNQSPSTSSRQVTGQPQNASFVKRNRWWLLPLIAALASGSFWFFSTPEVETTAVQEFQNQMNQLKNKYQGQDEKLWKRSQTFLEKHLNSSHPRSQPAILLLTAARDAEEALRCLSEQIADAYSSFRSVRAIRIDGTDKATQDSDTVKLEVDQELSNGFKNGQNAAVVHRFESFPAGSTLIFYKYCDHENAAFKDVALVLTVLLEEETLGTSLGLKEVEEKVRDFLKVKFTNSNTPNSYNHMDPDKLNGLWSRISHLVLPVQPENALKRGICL
Sequence of Dickkopf-related protein 1 (Homo sapiens) (O94907 whole entry, looked up): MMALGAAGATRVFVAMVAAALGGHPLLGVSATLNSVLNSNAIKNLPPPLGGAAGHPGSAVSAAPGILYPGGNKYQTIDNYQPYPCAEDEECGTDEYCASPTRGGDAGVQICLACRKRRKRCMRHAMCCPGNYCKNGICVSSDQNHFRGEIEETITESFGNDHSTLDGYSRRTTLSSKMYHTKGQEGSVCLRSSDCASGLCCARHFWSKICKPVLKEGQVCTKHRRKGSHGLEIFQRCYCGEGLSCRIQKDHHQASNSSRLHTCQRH

| SMILES | composite z-score [1] | composite z-score [2] | composite z-score [3] | z-score [4] | composite z-score [5] | composite z-score [6] | composite z-score [7] | composite z-score [8] | composite z-score [9] | composite z-score [10] | composite z-score [11] | z-score [12] | composite z-score [13] | composite z-score [14] | composite z-score [15] | composite z-score [16] | composite z-score [17] | composite z-score [18] | composite z-score [19] | composite z-score [20] |
| --- | --- | --- | --- | --- | --- | --- | --- | --- | --- | --- | --- | --- | --- | --- | --- | --- | --- | --- | --- | --- |
| C[C@@H]1NC(=O)[C@@H](C)COC(=O)[C@H](C)NC(=O)[C@@H](C)COC1=O | 0.429 | -0.23 | -0.0595 | -1.35 (inactive) | 0.765 | 0.642 | 0.401 | 1.15 | 0.769 | -0.772 | 1.08 | 0.0151 | 0.737 | -0.152 | -0.521 | -0.12 | -0.243 | 0.0209 | -0.143 | 0.144 |
| Cc1ccc(S(=O)(=O)n2c3ccccc3c3nnc(C(=O)c4ccccc4)nc32)cc1 | -0.0568 | -0.153 | -0.22 | -1.04 (inactive) | 0.328 | 0.0643 | 0.494 | 0.511 | 0.563 | 0.546 | -0.463 | 3.59 | 0.563 | -0.357 | -0.367 | 0.0491 | -0.332 | -0.0926 | 0.302 | -0.306 |
| CO[C@H]1COC(=O)[C@@H](C)COC(=O)[C@H](COCc2ccccc2)NC(=O)CC=C[C@H]1C | 0.641 | -0.492 | -0.828 | 0.104 (inactive) | 0.121 | -0.523 | 0.039 | 0.678 | 0.705 | 2.01 | -1.39 | -0.292 | 1.23 | -3.3 | -3.53 | -0.247 | 0.0062 | 0.0139 | -0.526 | -0.445 |
| CCC=CCCC(OC(=O)c1ccc(Br)cc1)C1=CCCCC1=O (stereo not given) | 0.964 | -0.305 | 0.457 | 0.798 (inactive) | 0.681 | 0.166 | 0.718 | 1.05 | 0.592 | 1.55 | 1.17 | -2.38 | 0.664 | -1.06 | -1.54 | -0.0512 | -0.124 | -0.198 | 0.221 | 0.654 |
| CON=C(C)CCC(=O)OC[C@H]1O[C@H](c2ccccc2)C=C[C@@H]1Oc1ccc(OC)cc1 | 0.712 | -0.174 | -0.15 | 0.115 (inactive) | 0.142 | -0.496 | 0.213 | 0.189 | 0.474 | 0.854 | -0.65 | 0.275 | 0.353 | -0.515 | -0.724 | 0.0257 | -0.0769 | -0.148 | 0.474 | -0.0686 |
| CO[C@@H]1COC(=O)[C@@H](C)COC(=O)[C@@H](C)NC(=O)CC=C[C@@H]1C | 0.155 | -0.351 | -1.08 | -2.29 (inactive) | 1.22 | 0.571 | 0.318 | 1.33 | 1.73 | 0.675 | -1.03 | -2 | 1.51 | -0.99 | -2.06 | -0.2 | -0.13 | 0.0629 | 0.638 | -0.553 |
| COC(=O)[C@@H]1CC[C@H](C)[C@@H](c2ccc(C)cc2)N1C(=O)c1ccc(C=NO[C@@H]2O[C@H](COC(C)=O)[C@@H](OC(C)=O)[C@H](OC(C)=O)[C@H]2OC(C)=O)cc1 | 0.32 | -0.254 | -0.393 | -1.56 (inactive) | 0.666 | 0.798 | 0.323 | 0.92 | 0.374 | -0.059 | 0.918 | -0.465 | 0.368 | 0.0167 | -0.371 | -0.124 | 0.313 | -0.0208 | 0.218 | 0.884 |
| CO[C@H]1COC(=O)CC=C[C@@H](C)[C@H](OC)COC(=O)CCC[C@@H]1C | 0.786 | -0.175 | -0.791 | -1.16 (inactive) | 0.254 | 0.274 | 0.487 | 0.633 | 1.19 | 1.25 | -1.16 | -1.3 | 0.797 | -1.03 | -1.29 | -0.0751 | -0.0709 | -0.238 | 0.389 | -0.069 |
| Cc1cc2c(nc1C)CCCCN2CC(C)ON=C1[C@H]2CCn3c(=O)n(-c4ccccc4)c(=O)n3[C@H]2[C@H](O)[C@@H]2O[C@H]12 (stereo not given in full) | 0.606 | 0.213 | -0.0869 | 0.718 (inactive) | 1.11 | 0.331 | 0.302 | 1.05 | 0.7 | 1.3 | -0.0964 | -4.63 | 0.769 | -0.895 | -1.2 | 0.0839 | 0.258 | 0.0531 | 0.369 | 0.473 |
| CON=CC[C@@H]1C=C[C@H](OC(C)=O)[C@@H](COC(C)=O)O1 | 0.0728 | -0.146 | -0.0937 | 0.079 (inactive) | 0.277 | 0.184 | 0.393 | 0.727 | 0.531 | 1.68 | -0.0635 | 0.569 | 0.533 | -0.536 | -0.688 | 0.0004 | 0.351 | -0.0281 | 0.292 | 0.479 |
| O=C(C=Cc1ccc2c(c1)OCO2)c1ccc(F)cc1 | 0.818 | -0.136 | -0.459 | -0.603 (inactive) | 0.498 | -0.296 | 0.549 | 0.801 | 1.52 | 0.239 | -0.9 | 2.84 | 0.976 | -0.481 | -1.41 | -0.0455 | 0.297 | -0.126 | 0.569 | 0.444 |
| COc1ccc(COC(=O)NN=C2C[C@@H](O)[C@@H](O)[C@@H]3[C@@H]4C(=O)N(Cc5ccccc5)C(=O)[C@@H]4CC[C@H]23)cc1 | -0.515 | 0.743 | 1.39 | -0.262 (inactive) | -0.259 | -0.623 | -0.432 | -0.22 | -1.15 | 0.0152 | 1.36 | -0.632 | -0.475 | 0.0114 | -0.435 | -0.0758 | -0.206 | 0.194 | 0.589 | 0.469 |
